The values that follow come from ChEMBL document CHEMBL1961873, “Compounds: GSK PKIS; Assays: Nanosyn kinase panel” (2012).

The structures appear in SMILES notation. Several values for one entry are separate records, joined by “and”; a condition that tells them apart may be missing. Identical values can stand only once.

As usually defined, the inhibition is the drop in the measured response relative to a control, in per cent.
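Also: reported values are mean percent inhibition of ROCK1.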

For this test, the target named is Rho-associated protein kinase 1 (Homo sapiens) (UniProt Q13464). As to conditions: at 1 µM.
Sequence of Rho-associated protein kinase 1 (Homo sapiens) (Q13464 2-1354 limits assumed): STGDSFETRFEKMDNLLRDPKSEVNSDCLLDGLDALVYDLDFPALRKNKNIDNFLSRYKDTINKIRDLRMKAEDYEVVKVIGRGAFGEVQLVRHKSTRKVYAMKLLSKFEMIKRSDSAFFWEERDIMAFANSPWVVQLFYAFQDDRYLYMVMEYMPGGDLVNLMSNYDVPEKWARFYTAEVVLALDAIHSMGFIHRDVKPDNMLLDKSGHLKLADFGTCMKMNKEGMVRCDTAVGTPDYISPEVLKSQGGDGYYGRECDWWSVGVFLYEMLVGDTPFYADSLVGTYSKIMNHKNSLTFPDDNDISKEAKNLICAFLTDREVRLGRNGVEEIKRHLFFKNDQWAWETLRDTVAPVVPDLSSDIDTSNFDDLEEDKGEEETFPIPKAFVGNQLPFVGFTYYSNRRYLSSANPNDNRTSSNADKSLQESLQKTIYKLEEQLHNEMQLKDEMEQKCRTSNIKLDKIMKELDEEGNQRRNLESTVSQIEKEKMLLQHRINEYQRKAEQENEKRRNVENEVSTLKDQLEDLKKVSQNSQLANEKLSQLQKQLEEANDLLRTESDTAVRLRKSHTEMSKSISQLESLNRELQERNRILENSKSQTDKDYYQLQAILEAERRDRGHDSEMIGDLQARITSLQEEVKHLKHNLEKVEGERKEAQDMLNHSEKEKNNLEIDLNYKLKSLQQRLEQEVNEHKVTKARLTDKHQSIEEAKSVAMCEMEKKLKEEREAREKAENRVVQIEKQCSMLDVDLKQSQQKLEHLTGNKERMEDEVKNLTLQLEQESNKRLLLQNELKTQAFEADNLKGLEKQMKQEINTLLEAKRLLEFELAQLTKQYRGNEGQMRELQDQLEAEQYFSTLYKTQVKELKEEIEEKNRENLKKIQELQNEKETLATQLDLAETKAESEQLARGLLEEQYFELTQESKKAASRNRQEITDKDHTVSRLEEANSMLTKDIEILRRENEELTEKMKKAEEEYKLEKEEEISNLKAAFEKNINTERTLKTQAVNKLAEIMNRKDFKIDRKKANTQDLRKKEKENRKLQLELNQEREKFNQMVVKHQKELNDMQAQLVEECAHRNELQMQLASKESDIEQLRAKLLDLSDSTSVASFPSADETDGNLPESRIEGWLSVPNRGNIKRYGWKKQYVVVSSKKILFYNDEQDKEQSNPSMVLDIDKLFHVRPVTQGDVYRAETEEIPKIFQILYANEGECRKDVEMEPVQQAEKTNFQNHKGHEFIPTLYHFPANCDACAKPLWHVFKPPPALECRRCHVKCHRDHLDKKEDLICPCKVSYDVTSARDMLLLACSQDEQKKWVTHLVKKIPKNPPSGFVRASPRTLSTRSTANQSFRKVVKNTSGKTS
Take `c1cnn2ncc(-c3ccnc(NCCCN4CCOCC4)n3)c2c1`: the inhibition came out at 4.7%.

In the case of `FC(F)(F)CNc1nccc(-c2cnn3ncccc23)n1`, the inhibition is -0.11%.

Consider `CCS(=O)(=O)c1ccc(OC)c(Nc2ncc(-c3cccc(F)c3)o2)c1`, for which the inhibition came out at 2.95%.

For the molecule `COc1ccc(Nc2ncc(-c3ccccc3)o2)cc1OC`, the inhibition came to 2.03%.

As for `Cc1nnc(-c2cccc(-c3ccc(C(=O)NCC4CC4)cc3)c2)o1`, the inhibition was 2.23%.

Turning to `COc1cc(N2CCN(C(C)C)CC2)ccc1Nc1nc(Nc2cccc3ncccc23)c2cc[nH]c2n1`, the inhibition was determined as 0.37%.

Turning to `Cn1c(-c2nonc2N)nc2cnccc21`, the inhibition turned out to be 52.4%.

`CC1=C(C(=O)Nc2ccc3[nH]nc(C)c3c2)C(c2ccc(C(F)(F)F)cc2)CC(=O)N1` (stereo unspecified): the inhibition was found to be 89.8%.

For the molecule `CN1CCC(n2cnc(-c3ccc(F)cc3)c2-c2ccnc(NCCO)n2)CC1`, the inhibition was found to be 4.39%.

As for `COc1cc(Nc2ncc(-c3ccccc3)o2)cc(OC)c1`, the inhibition was 2.6%.

In the case of `CC1=C(C(=O)Nc2ccc3[nH]ncc3c2)C(c2ccc(F)cc2)N=C(c2ccc(C(F)(F)F)nc2)N1` (stereo unspecified), the inhibition is 73.2%.

With `Cc1ccc(-c2cc3c(NC(=O)C4CC4)ncnc3o2)cc1`, the inhibition came to 2.27%.

As for `O=C1Nc2ccccc2/C1=C1\CCc2cc(O)ccc21`, the inhibition is 2.49%.

For `CN(C)CCNC(=O)Nc1ccc(N(C)c2ccnc(Nc3ccc(CS(C)(=O)=O)cc3)n2)cc1`, the inhibition worked out at 19.8%.

As to `CS(=O)(=O)CCNCc1ccoc1-c1ccc2ncnc(Nc3ccc(OCc4ccccc4)cc3)c2c1`, the inhibition is -0.69%.

On to `CS(=O)(=O)Nc1ccc(-c2ccc3c(NC(=O)C4CC4)n[nH]c3c2)cc1`, for which the inhibition is 1.98%.

`O=C(Nc1n[nH]c2nnc(-c3cccnc3)cc12)C1CC1`: the inhibition was determined as 1.3%.

Consider `CC1(C)CC(n2cnc(-c3ccc(F)cc3)c2-c2ccnc(N)n2)CC(C)(C)N1`, for which the inhibition stood at 1.6%.

For `CNC(=O)c1ncccc1Nc1nc(Nc2cc3c(cc2OC)CCCN3C(=O)CN(C)C)nc2[nH]ccc12`, the inhibition came to 8.73%.

Turning to `COc1cccc(-n2ncc3c(N/N=C/c4ccc(C(=O)NCCN(C)C)cc4)ncnc32)c1`, the inhibition stood at 7.32%.

Turning to `Cc1c2ccc(N(C)c3ccnc(Nc4cccc(S(N)(=O)=O)c4)n3)cc2nn1C`, the inhibition was determined as 1.97%.

`OCCCNc1nccc(-c2c(-c3ccc(F)cc3)nn3cc(C(F)(F)F)ccc23)n1`: the inhibition was 2.58%.

Take `COc1cccc(Nc2nccc(-c3cnn4ncccc34)n2)c1`: the inhibition is 6.3%.

For the molecule `O=C(O[C@H]1CN[C@H](C#Cc2cc3ncnc(Nc4ccc(OCc5cccc(F)c5)c(Cl)c4)c3s2)C1)N1CCOCC1`, the inhibition is 1.71%.

In the case of `NS(=O)(=O)c1ccc(N/N=C2\C(=O)Nc3ccc(C(=O)NCc4ccncc4)cc32)cc1`, the inhibition came to 5.11%.

`CS(=O)(=O)CCNCc1ccc(-c2ccc3ncnc(Nc4ccc(OCc5ccccc5)cc4)c3c2)o1`: the inhibition was 1.69%.

On to `CCOc1ccc2c(-c3ccnc(Nc4cc(OC)cc(C(F)(F)F)c4)n3)cnn2n1`, for which the inhibition is -0.21%.

For the molecule `Nc1nonc1-c1nc2cnccc2n1C1CC1`, the inhibition is 79.3% and 77.8%.

For `CCN1CCC(C(=O)Nc2n[nH]c3nnc(-c4cccc(F)c4F)cc23)CC1`, the inhibition is -0.9%.

For the molecule `CS(=O)(=O)CCNCc1ccc(-c2ccc3ncnc(Nc4ccc(OCc5cccc(C(F)(F)F)c5)cc4)c3c2)o1`, the inhibition came to 3.01%.

Turning to `Nc1nccc(-c2c(-c3ccc(F)cc3)ncn2C2CCNCC2)n1`, the inhibition is 0.03% and 1.75%.
